Assay results taken from the supplement of paper PMC11732987, “Enantioselective OTUD7B fragment discovery through chemoproteomics screening and high-throughput optimisation” (Communications Chemistry, 2025).

Legend:
Assay in all cases: log2 ratio of Biotin-Ahx-Ub-VS probe labelling (fragment/DMSO); higher = less target engagement (more negative = stronger competition), active = hit call of the paper (q ≤ 0.05, log2 ratio ≤ -1)
Settings in all cases: compound concentration: 200 uM; treatment time: 3 h
[1] = biological target: T1, USP19 (UniProt O94966)
T1 sequence (whole entry): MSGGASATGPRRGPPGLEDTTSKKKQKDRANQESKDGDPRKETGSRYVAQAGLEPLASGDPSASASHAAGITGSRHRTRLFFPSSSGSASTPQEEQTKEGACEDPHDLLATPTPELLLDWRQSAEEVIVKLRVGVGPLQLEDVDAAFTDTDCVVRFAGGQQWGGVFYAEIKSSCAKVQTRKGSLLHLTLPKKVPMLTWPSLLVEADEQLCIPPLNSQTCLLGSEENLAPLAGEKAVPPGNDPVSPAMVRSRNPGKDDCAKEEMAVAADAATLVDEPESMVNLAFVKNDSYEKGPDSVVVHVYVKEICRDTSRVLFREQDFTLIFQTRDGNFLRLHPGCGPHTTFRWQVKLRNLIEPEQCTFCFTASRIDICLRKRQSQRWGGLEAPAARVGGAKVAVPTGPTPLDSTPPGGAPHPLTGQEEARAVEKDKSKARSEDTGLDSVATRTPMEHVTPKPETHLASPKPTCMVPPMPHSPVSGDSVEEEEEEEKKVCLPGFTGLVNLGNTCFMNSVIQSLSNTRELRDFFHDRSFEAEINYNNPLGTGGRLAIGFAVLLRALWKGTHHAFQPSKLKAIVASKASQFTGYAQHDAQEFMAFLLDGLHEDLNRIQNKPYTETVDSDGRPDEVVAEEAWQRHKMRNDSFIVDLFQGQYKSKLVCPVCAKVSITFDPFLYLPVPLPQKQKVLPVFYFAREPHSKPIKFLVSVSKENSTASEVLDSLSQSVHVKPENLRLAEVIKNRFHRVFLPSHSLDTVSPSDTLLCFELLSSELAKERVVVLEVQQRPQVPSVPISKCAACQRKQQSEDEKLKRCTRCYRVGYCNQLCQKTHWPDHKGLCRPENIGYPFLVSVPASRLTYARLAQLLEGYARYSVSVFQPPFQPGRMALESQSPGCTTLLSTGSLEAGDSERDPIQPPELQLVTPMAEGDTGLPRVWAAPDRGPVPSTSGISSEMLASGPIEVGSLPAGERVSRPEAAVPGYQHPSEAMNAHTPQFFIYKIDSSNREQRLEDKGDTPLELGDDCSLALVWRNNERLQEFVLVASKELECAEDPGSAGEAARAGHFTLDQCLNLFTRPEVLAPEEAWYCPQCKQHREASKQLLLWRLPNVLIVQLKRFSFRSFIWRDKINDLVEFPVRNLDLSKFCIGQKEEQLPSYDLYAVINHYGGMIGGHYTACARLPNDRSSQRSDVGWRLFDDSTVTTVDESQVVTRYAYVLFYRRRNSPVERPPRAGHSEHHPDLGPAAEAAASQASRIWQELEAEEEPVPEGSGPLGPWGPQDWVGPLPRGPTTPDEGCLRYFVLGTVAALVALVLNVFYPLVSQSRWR
In short: (§1)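 Average log2 ratios of fragment over vehicle were obtained by unpaired t-test from global-median-normalised Spectronaut label-free quantities. Proteins with ≥2 unique peptides were included. HEK293T lysate (495 µg per sample) was treated in triplicate with fragment at 200 µM or vehicle for 3 h, then with Biotin-Ahx-Ub-VS at 0.5 µM final for 1 h, and labelled DUBs were NeutrAvidin-enriched and run by diaPASEF LC-MS/MS.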

[2] = biological target: T2, USP22 (UniProt Q9UPT9)
T2 sequence (whole entry): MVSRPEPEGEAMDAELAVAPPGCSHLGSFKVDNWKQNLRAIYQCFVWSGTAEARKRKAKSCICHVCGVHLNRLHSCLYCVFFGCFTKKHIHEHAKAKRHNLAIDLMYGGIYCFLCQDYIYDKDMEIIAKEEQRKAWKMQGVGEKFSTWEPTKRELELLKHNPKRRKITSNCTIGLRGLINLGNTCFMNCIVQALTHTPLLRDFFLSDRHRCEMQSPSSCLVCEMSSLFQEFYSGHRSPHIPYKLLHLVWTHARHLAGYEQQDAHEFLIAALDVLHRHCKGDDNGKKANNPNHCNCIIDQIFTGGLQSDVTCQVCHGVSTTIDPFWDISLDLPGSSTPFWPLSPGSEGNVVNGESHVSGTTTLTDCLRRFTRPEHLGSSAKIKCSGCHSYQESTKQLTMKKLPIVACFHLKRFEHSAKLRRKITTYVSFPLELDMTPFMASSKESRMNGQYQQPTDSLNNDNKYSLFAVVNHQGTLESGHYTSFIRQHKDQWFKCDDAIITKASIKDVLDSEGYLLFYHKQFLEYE
In short: as §1

[3] = biological target: USP24 (UniProt Q9UPU5)
USP24, sequence (Q9UPU5 whole entry): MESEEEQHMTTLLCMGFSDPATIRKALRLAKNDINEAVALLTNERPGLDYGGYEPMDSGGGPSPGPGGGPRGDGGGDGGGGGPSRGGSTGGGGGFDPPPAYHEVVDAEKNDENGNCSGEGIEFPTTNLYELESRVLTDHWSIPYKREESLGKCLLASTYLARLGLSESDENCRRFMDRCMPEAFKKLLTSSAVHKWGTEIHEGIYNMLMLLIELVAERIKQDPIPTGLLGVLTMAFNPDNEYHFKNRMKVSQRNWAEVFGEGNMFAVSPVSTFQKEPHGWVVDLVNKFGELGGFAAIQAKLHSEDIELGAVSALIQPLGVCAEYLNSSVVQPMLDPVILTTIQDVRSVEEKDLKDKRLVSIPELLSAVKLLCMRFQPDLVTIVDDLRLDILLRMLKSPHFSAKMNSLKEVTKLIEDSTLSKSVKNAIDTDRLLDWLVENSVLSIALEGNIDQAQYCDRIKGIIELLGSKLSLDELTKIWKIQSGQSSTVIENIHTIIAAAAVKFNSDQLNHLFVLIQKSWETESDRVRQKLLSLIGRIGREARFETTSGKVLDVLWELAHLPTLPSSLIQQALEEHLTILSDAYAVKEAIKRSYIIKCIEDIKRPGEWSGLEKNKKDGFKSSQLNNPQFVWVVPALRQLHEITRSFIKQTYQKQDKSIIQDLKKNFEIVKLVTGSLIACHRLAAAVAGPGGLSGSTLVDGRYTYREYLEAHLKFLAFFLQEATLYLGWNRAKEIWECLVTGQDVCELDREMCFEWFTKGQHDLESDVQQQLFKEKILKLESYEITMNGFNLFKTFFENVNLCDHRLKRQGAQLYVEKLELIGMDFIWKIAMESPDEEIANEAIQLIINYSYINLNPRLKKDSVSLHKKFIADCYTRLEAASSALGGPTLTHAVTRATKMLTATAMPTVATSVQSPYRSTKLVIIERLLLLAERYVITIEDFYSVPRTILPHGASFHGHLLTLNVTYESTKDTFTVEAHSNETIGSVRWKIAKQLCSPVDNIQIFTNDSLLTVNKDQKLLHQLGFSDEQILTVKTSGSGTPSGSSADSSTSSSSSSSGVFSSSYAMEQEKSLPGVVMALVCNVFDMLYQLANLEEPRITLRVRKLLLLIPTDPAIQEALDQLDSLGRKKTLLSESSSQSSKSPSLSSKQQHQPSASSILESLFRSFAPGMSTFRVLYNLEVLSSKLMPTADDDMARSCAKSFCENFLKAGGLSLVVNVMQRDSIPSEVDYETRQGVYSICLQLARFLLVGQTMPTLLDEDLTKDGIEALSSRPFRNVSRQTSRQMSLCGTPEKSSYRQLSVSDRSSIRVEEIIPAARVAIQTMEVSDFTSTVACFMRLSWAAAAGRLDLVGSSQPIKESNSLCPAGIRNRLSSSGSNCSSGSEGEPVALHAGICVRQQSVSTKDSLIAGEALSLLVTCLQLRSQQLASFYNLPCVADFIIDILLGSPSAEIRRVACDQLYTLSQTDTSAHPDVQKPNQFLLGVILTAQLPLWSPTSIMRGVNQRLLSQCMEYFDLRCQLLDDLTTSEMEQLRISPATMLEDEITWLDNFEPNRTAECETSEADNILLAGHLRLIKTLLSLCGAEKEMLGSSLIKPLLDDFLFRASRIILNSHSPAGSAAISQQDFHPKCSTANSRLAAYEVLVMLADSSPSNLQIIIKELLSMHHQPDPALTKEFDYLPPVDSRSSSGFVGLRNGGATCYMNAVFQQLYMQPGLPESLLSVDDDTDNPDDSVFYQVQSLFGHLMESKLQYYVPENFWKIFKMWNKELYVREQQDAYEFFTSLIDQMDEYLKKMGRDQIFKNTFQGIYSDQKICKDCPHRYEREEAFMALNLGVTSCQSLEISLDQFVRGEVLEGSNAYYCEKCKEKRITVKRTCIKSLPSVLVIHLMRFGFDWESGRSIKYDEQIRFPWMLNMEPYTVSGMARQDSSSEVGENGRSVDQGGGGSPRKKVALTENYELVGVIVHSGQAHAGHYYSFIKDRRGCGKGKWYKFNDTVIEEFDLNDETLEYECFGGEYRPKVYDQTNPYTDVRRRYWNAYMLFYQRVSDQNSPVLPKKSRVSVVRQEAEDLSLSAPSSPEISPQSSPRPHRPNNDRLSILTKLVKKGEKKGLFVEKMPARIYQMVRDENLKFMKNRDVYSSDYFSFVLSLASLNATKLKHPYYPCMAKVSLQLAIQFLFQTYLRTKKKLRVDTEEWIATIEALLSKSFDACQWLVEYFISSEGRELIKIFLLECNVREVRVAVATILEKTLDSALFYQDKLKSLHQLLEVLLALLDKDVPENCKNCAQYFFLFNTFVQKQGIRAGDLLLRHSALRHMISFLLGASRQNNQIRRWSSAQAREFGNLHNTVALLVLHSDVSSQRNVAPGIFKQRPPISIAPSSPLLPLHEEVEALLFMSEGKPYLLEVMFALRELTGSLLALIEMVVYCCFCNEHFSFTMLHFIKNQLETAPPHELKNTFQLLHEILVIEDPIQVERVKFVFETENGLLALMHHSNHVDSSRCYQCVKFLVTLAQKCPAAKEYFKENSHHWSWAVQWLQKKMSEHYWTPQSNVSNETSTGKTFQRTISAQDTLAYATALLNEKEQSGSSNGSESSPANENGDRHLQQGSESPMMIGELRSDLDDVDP
In short: as §1

[4] = biological target: T3, USP25 (UniProt Q9UHP3)
T3 sequence (whole entry): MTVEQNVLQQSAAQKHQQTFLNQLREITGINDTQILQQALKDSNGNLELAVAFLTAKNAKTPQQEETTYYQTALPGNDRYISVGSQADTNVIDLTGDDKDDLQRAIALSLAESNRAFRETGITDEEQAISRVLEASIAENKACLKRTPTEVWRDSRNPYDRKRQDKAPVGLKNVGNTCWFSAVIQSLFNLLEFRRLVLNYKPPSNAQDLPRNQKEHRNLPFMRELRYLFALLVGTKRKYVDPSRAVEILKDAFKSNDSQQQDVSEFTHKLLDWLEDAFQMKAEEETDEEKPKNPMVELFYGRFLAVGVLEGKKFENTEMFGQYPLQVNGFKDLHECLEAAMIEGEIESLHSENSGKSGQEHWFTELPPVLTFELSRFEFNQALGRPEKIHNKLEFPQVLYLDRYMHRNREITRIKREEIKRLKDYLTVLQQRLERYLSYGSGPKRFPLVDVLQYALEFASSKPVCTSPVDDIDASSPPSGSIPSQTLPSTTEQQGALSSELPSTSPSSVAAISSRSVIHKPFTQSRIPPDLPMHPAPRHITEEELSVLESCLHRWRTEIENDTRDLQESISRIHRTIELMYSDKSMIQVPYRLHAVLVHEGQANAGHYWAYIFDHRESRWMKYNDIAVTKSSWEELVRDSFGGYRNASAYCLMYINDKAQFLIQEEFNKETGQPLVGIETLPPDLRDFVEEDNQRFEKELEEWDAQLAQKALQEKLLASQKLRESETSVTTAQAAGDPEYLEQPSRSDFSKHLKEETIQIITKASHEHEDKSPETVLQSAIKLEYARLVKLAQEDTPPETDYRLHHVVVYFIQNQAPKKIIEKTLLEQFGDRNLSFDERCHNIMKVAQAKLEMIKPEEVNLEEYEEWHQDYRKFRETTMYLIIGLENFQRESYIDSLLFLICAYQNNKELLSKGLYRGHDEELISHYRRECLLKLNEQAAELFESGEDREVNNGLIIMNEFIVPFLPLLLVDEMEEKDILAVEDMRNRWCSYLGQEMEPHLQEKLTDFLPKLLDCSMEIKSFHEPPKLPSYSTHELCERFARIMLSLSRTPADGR
In short: as §1

[5] = biological target: T4, USP28 (UniProt Q96RU2)
T4 sequence (whole entry): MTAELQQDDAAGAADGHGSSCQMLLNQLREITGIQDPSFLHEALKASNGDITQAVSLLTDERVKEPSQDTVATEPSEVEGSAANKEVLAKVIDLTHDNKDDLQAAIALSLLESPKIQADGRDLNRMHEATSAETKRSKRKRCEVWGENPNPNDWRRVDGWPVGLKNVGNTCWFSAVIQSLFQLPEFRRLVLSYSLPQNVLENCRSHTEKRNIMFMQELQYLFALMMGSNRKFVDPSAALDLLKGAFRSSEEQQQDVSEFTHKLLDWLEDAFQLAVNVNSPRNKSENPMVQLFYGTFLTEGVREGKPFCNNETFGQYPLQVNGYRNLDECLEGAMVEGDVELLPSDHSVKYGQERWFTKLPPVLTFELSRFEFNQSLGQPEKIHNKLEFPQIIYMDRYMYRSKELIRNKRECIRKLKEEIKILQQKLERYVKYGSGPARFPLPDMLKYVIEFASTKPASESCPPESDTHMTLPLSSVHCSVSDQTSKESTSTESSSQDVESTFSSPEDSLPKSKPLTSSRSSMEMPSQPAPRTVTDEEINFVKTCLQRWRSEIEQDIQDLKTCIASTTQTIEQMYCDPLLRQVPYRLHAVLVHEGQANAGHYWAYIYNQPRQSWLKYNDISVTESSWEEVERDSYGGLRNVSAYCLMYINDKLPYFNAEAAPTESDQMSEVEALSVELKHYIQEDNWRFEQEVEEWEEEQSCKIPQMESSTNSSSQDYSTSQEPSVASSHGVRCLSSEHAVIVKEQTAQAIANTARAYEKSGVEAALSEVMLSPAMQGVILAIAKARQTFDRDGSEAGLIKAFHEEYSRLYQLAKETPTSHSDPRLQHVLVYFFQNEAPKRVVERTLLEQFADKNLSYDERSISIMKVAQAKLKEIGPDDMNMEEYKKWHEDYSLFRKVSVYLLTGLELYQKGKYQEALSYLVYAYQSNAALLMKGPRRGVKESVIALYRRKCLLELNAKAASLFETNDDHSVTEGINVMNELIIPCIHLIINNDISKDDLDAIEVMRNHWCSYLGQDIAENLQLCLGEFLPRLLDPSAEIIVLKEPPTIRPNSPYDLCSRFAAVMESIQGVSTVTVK
In short: as §1

Measured: log2 ratio of Biotin-Ahx-Ub-VS probe labelling

COc1cccc(CN(C)C(=O)CCl)c1
inactive: [1] -0.352 | [2] -0.426 | [3] -0.497 | [4] -0.669 | [5] -0.772
